CD11b adhes enh = enhancers of CD11b/CD18 adhesion to fibrinogen, primary screen, K562 cells, luminescence. Integrin beta-2 (Homo sapiens) + Integrin alpha-M (Homo sapiens), P05107+P11215. AID 1499, 2009. activation, % at 10 µM. ATPlite luminescence. hit rate 0.07% among 93,000;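 active = 10 µM primary screen giving 50% or more activity, confirmed by 40% or more on retest at that dose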
CD11b adhes inh = inhibitors of CD11b/CD18 adhesion to fibrinogen, primary screen, K562 cells, luminescence; Integrin beta-2 (Homo sapiens) + Integrin alpha-M (Homo sapiens), P05107+P11215; ATPlite luminescence; Mn2+ added to activate the integrin; inhibition, % at 10 µM; hit rate 0.54% among 93,000; AID 1497, 2009;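 active = primary inhibition of 50% or more at 10 µM, then 40% or more on retest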
CYP2C19 act = human CYP2C19 activators, primary screen, biochemical, luminescence | recombinant CYP2C19, luciferin-H EGE luminescence; hits give high values; 0 = fully inhibited enzyme, 1 = untreated enzyme | activation factor at 5 µM | 96,000 tested, under 10 active;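 active = activation factor of at least 2 at 5 µM in the primary screen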;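 also: 0 = wells with 2.5 mM tranylcypromine and 1 = vehicle-only wells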
CYP2C9 activ = human CYP2C9 activators, primary screen, biochemical, luminescence; hit rate 1.4% among 96,000; activation factor at 5 µM; recombinant CYP2C9, luciferin-H conversion; hits give high values; factor 1 = untreated enzyme, 0 = blocked;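 active = activation factor of 2 or more for CYP2C9 at a 5 µM dose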;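 also: 0 = sulfaphenazole-blocked wells and 1 = vehicle-only wells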
Target sequence (P11712 whole entry, looked up): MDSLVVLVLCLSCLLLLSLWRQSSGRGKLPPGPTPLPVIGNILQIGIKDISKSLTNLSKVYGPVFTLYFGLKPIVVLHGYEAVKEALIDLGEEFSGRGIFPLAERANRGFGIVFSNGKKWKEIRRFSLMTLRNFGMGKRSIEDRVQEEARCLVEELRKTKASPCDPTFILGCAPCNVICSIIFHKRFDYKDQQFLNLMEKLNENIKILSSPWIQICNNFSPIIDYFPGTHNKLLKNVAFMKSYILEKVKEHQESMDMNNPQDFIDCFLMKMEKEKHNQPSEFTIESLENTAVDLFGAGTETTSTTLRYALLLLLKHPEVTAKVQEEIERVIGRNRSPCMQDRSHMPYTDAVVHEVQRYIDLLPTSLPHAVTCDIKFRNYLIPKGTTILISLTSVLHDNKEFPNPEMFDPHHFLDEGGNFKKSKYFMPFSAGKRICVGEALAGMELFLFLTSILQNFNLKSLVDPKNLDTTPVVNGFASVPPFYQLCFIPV
CYP2C19 inhib = blockers of cytochrome P450 2C19 activity – biochemical, luminescence, ADME assay, primary screen; hit rate 21% among 96,000; CYP2C19 Supersomes, luciferin-H EGE luminescence, 30 min; P33261; inhibition, % at 5 µM;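 active = CYP2C19 inhibition above a set limit at 5 µM in the primary screen, cut at about 50% in these data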;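 also: plate controls were negative control wells for no effect and 2.5 mM tranylcypromine positive control for full effect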
CYP2C9 inhib = blockers of cytochrome P450 2C9 activity – biochemical, luminescence, ADME assay, primary screen; inhibition, % at 5 µM; hit rate 20% among 96,000; CYP2C9 Supersomes, luciferin-H conversion;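 active = blocking of liver enzyme CYP2C9 beyond about 50% at 5 µM, limit read from the data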
* hit, by the source's call. An excerpt weighted towards active compounds, which were near 28% of everything screened.

How did CN(c1cccc(NC(=O)Nc2cccc(Cl)c2)c1)S(C)(=O)=O do in these assays?
CD11b adhes enh: 5; CD11b adhes inh: 23; CYP2C19 act: 0.4; CYP2C9 activ: 0.3; CYP2C19 inhib: 62*; CYP2C9 inhib: 72*

Results for Cn1c(NC(=O)c2ccc(Br)o2)cc(=O)n(C)c1=O ?
CD11b adhes enh: -2; CD11b adhes inh: -3; CYP2C19 act: 1; CYP2C9 activ: 1; CYP2C19 inhib: 5; CYP2C9 inhib: 0

What do the screens show for `COc1ccc(C(=O)CSc2nnc(C(CO)NC(=O)c3ccc(OC)cc3)n2C)cc1` (configuration not stated)?
CD11b adhes enh: 1; CD11b adhes inh: -11; CYP2C19 act: 0.6; CYP2C9 activ: 0.3; CYP2C19 inhib: 44; CYP2C9 inhib: 71*

How did CCc1nc2cc(Cl)c(Cl)cc2[nH]1 do in these assays?
CD11b adhes enh: 0; CD11b adhes inh: 4; CYP2C19 act: 0.4; CYP2C9 activ: 0.8; CYP2C19 inhib: 59*; CYP2C9 inhib: 25

What do the screens show for `COc1cccc(-c2nnc3n2N=C(c2cc(OC)ccc2OC)CS3)c1`?
CYP2C19 act: 0.3; CYP2C9 activ: 0.4; CYP2C19 inhib: 72*; CYP2C9 inhib: 57*

Results for CC(C)C[C@H](NC(=O)Nc1ccccc1F)C(=O)O ?
CD11b adhes enh: -3; CD11b adhes inh: -6; CYP2C19 act: 1; CYP2C9 activ: 1; CYP2C19 inhib: 2; CYP2C9 inhib: 4

How did O=C(c1cc(-c2ccncc2)nc2ccccc12)N1CCN(S(=O)(=O)/C=C/c2ccccc2)CC1 do in these assays?
CD11b adhes enh: -3; CD11b adhes inh: -16; CYP2C19 act: 0.4; CYP2C9 activ: 0.2; CYP2C19 inhib: 58*; CYP2C9 inhib: 80*

Results for Cc1ccc(-c2nc(CSCC(=O)N3CCCC3)c(C)o2)cc1 ?
CYP2C19 act: 0.9; CYP2C9 activ: 0.8; CYP2C19 inhib: 10; CYP2C9 inhib: 18

Results for O=C1NC(=O)C2C1C(c1ccccc1)N1C3C(=O)NC(=O)C3C(c3ccccc3)N21 (configuration not stated) ?
CD11b adhes enh: 4; CD11b adhes inh: -25; CYP2C19 act: 0.9; CYP2C9 activ: 0.8; CYP2C19 inhib: 13; CYP2C9 inhib: 17

How did CCOC(=O)c1c(NC(=O)Cc2cccs2)sc(C(=O)NC2CCCC2)c1C do in these assays?
CD11b adhes enh: -3; CD11b adhes inh: -9; CYP2C19 act: 0.9; CYP2C9 activ: 0.7; CYP2C19 inhib: 9; CYP2C9 inhib: 29

Results for CCN(CC)C(c1ccc(F)cc1)c1nnnn1C1CCCCC1 (configuration not stated) ?
CD11b adhes enh: -5; CD11b adhes inh: 2; CYP2C19 act: 0.6; CYP2C9 activ: 1; CYP2C19 inhib: 38; CYP2C9 inhib: -4

How did Cc1ccccc1C(=O)c1c[nH]c(C(=O)NCc2cccs2)c1 do in these assays?
CD11b adhes enh: -2; CD11b adhes inh: 7; CYP2C19 act: 1.1; CYP2C9 activ: 1; CYP2C19 inhib: -7; CYP2C9 inhib: -2

How did CC1CCCCN1CCCNC(=O)c1ccc2c(=O)n(CCc3ccccc3)c(=O)[nH]c2c1 (configuration not stated) do in these assays?
CD11b adhes enh: -2; CD11b adhes inh: -2; CYP2C19 act: 0.1; CYP2C9 activ: 0.2; CYP2C19 inhib: 87*; CYP2C9 inhib: 79*

What do the screens show for `O=C1CN(C(=O)COC(=O)c2cccc(S(=O)(=O)NCc3ccccc3)c2)c2ccccc2N1`?
CD11b adhes enh: -3; CD11b adhes inh: 1; CYP2C19 act: 0.6; CYP2C9 activ: 0.3; CYP2C19 inhib: 44; CYP2C9 inhib: 68*

How did CCOC(=O)C1(C(F)(F)F)N=C(c2cccnc2)OC(N2CCOCC2)=N1 (configuration not stated) do in these assays?
CD11b adhes enh: -4; CD11b adhes inh: 2; CYP2C19 act: 1.1; CYP2C9 activ: 0.9; CYP2C19 inhib: -5; CYP2C9 inhib: 10

Results for CCOc1ccc(C2SCC(=O)N2c2c(C)n(C)n(-c3ccccc3)c2=O)cc1 (configuration not stated) ?
CD11b adhes enh: -3; CD11b adhes inh: -4; CYP2C19 act: 0.3; CYP2C9 activ: 0.3; CYP2C19 inhib: 67*; CYP2C9 inhib: 71*

What do the screens show for `Cc1cccc(C)c1NC(=O)C(NC=O)c1ccc(N(C)C)cc1` (configuration not stated)?
CD11b adhes enh: -2; CD11b adhes inh: -1; CYP2C19 act: 0.4; CYP2C9 activ: 0.4; CYP2C19 inhib: 64*; CYP2C9 inhib: 60*

What do the screens show for `Cc1cc(C)c2c(N)c(C(=O)c3cccc(Cl)c3)sc2n1`?
CD11b adhes enh: -2; CD11b adhes inh: -8

How did CCOc1ccccc1N(CC(=O)Nc1ccc2c(c1)OCCO2)S(C)(=O)=O do in these assays?
CD11b adhes enh: -1; CD11b adhes inh: -2; CYP2C19 act: 0.5; CYP2C9 activ: 0.2; CYP2C19 inhib: 45; CYP2C9 inhib: 77*

Results for COc1ccc(NC(=O)C2CCN(C(=O)c3cccs3)CC2)cc1OC ?
CD11b adhes enh: -3; CD11b adhes inh: 7; CYP2C19 act: 1; CYP2C9 activ: 1.3; CYP2C19 inhib: -5; CYP2C9 inhib: -30

How did CC(C)CCNC(=O)NC(=O)CSc1nnc(COc2ccccc2Cl)o1 do in these assays?
CD11b adhes enh: 12; CD11b adhes inh: -19; CYP2C19 act: 0.5; CYP2C9 activ: 0.5; CYP2C19 inhib: 50; CYP2C9 inhib: 53*

What do the screens show for `O=C(NCC(c1cccs1)N1CCOCC1)c1ccccc1NS(=O)(=O)c1cc([N+](=O)[O-])ccc1Cl` (configuration not stated)?
CD11b adhes enh: -9; CD11b adhes inh: 85*

How did CCSCc1nnc(SCC(=O)Nc2cccc(SC)c2)n1C do in these assays?
CD11b adhes enh: -3; CD11b adhes inh: 16; CYP2C19 act: 0.1; CYP2C9 activ: 0.7; CYP2C19 inhib: 91*; CYP2C9 inhib: 32

What do the screens show for `Cc1ccc(-n2nc3ccc(NC(=O)c4ccc5c(c4)OCO5)cc3n2)cc1`?
CD11b adhes enh: 139*; CD11b adhes inh: -5; CYP2C19 act: 0.9; CYP2C9 activ: 0.8; CYP2C19 inhib: 6; CYP2C9 inhib: 17

What do the screens show for `COc1ccc(NC(=O)c2cc(-c3cc(C)ccc3O)n[nH]2)cc1Cl`?
CD11b adhes enh: 1; CD11b adhes inh: 7; CYP2C19 act: 1.1; CYP2C9 activ: 1.3; CYP2C19 inhib: -12; CYP2C9 inhib: -27

What do the screens show for `c1cc(-c2noc(CC3CCCCC3)n2)ccn1`?
CD11b adhes enh: -2; CD11b adhes inh: -3; CYP2C19 act: 0; CYP2C9 activ: 0.2; CYP2C19 inhib: 99*; CYP2C9 inhib: 77*

Results for CCCCCNC(=O)c1ccc2c(=O)[nH]c3c(C(=O)NCC4CCCO4)sc(=S)n3c2c1 (configuration not stated) ?
CD11b adhes enh: -2; CD11b adhes inh: 38; CYP2C19 act: 0.7; CYP2C9 activ: 0.1; CYP2C19 inhib: 35; CYP2C9 inhib: 95*

Screening data (PubChem)
